The campaign covered roughly 2,500 compounds. About 1,100 (44%) were called active.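 Rule for the calls: active = inhibition above 50% at 4 µM in the single-point screen; inactive = inhibition of 50% or less.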 The set was probably picked from earlier hits. The list shows a part of the results.
assay: TNF-a-driven NF-kB reporter inhibitors, primary screen, selectivity assay for NOD1/NOD2 signaling inhibitor project, cell-based, HEK293T NF-kB-Luc, luminescence (AID 1852); details: TNF-a induced, 14 h, at 4 µM, stronger effect = higher value

inhibition, inactive:
S=C(NNc1ccnc2cc(Cl)ccc12)Nc1ccc(Cl)cc1Cl 43.7%, Clc1ccccc1Cc1noc(CN2CCN(c3cnccn3)CC2)n1 7.7%, Cc1oc(-c2ccc(Cl)cc2)nc1CSCC(=O)NC1CCN(Cc2ccccc2)CC1 47.1%, Cc1cc(C(=O)COC(=O)c2ccccc2Br)c(C)n1CC1CCCO1 (centres undefined) -5.9%, COc1ccc(OC)c(Nc2c3c(nc4ccccc24)CCC3)c1 49.6%, CN(C)c1ccc(C(C(=O)NCc2ccccc2)N(Cc2ccco2)C(=O)c2snc(C(N)=O)c2N)cc1 (centres undefined) 11.8%, CCN(c1ccccc1)S(=O)(=O)c1ccc(NC(=O)c2nc(S(C)(=O)=O)ncc2Cl)cc1 30%, CC(=O)c1ccc(NC(=O)c2noc3c2CCC3)cc1 35.4%, O=C(Nc1nc(-c2ccccn2)cs1)c1ccc(Cl)s1 19.4%, C=CCn1c(SCC(=O)Nc2sccc2C(N)=O)nc2sc(CC)cc2c1=O 44.9%, O=C(/C=C/c1ccncc1)c1ccc2c(c1)OCCO2 -1.4%, O=C(NN=C1c2ccccc2-c2ccccc21)c1cccc(Br)c1 21.6%, CC(C)Cc1ccc(C(C)C(=O)Nc2cccnc2)cc1 (centres undefined) 22.5%, O=C(Cn1nc([N+](=O)[O-])nc1Br)NC(c1ccccc1)c1ccccc1 -0.7%, O=C(O)c1cccc(N/N=C/c2cccs2)c1 -23%, Cc1ccc(CSc2nc(-c3ccccc3)c(C#N)c(=O)[nH]2)cc1 -18%, COc1ccc(Nc2nc(C(=O)N3CCc4ccccc4C3)cs2)cc1 20.3%, COc1cccc(OCCOc2ccc(/C=C3\C(=N)N4N=C(S(C)(=O)=O)SC4=NC3=O)cc2OC)c1 -57.6%, O=C(CCCn1c(=S)[nH]c2cc3c(cc2c1=O)OCO3)N1CCN(c2ccc(Cl)cc2)CC1 35.9%, Cc1nc2ccc(NS(=O)(=O)c3ccc(C)c(C)c3)cc2s1 48.4%, CCn1c(/C=C/c2cc(Br)ccc2O)nc2ccccc2c1=O -6.3%, CCSc1nsc(NC(=O)Nc2cccc(F)c2)n1 46.9%, Cc1ccc(NC(=O)c2nc(S(=O)(=O)Cc3ccccc3C)ncc2Cl)cc1C 5.2%, CC(C)n1c(SCC(=O)N2CCCCC2)nc2c1c(=O)n(C)c(=O)n2C 40.9%, COc1cccc2cc(C(=O)C3=C(O)C(=O)N(c4cc(C)on4)C3c3cccs3)oc12 (centres undefined) -0.9%, CCC1C(=NO)C(CC)C(c2ccccc2)NC1c1ccccc1 (centres undefined) 32.5%, Cc1ccc(C2=NN(C(=O)CCl)C(c3cccs3)C2)o1 (centres undefined) 43.6%, O=C(Nc1ccc(Oc2cccc(C(F)(F)F)c2)nc1)c1cccs1 49.2%, COc1ccc(C)cc1NC(=O)CSc1ccc(-c2ccco2)nn1 -4.4%, COc1ccc(-c2nnc(Sc3nc4ccccc4o3)c3ccccc23)cc1 -25.6%, COc1cc(/C=C/c2ccc3cccc(O)c3n2)cc(Cl)c1OC -19.5%, COC(=O)c1ccc2nc(Nc3nc4c(F)cc(F)cc4s3)sc2c1 35.5%, Cc1ccc(-c2ccc(=O)n(Cc3ccc(F)cc3)n2)cc1 -22.8%, COc1ccc(NC(=O)COC(=O)/C=C/C(=O)OCC(=O)Nc2ccc(OC)c(Cl)c2)cc1Cl 17.7%, COCCN(CC(=O)NC1CCCCC1)C(=O)/C=C/C(=O)c1ccc(OC)cc1O 22.3%, CC(=O)Nc1ccc2nc(NC(=O)c3ccc([N+](=O)[O-])s3)sc2c1 19.3%, CC(=O)N1c2ccc(S(=O)(=O)N3CCC(C(=O)Nc4cccc(C)n4)CC3)cc2CC1C (centres undefined) 40.5%, COCCNC(=S)N(CCc1c(C)[nH]c2ccc(C)cc12)Cc1cc(OC)c(OC)c(OC)c1 19.3%, COCCN1CCN(C(=O)c2ccc3nc(Cc4ccc(OC)c(OC)c4)oc3c2)CC1 8.5%, COc1ccc(CNc2nc3c(c(=O)n(Cc4ccc(Br)cc4)c(=O)n3C)n2C)cc1 15.5%, O=C(Nc1ccc(Cl)cc1)c1ccc(CN2CCc3ccccc3C2)cc1 23.1%, COc1ccc(/C=N/NS(=O)(=O)c2ccc(F)cc2)cc1COc1cc(F)ccc1[N+](=O)[O-] 12.7%, O=C(Nc1ccc(N2CCN(C(=O)c3ccccc3)CC2)cc1)c1ccc([N+](=O)[O-])o1 25.2%, COC(=O)c1ccc2c(c1O)C(=O)c1ccccc1C2=O -53.2%, COc1ccc(NC(=O)C2CCN(c3ncnc4c3nc3n4CCCCC3)CC2)cc1Cl 43.2%, CCN(C(=O)c1cnc(N2CCN(c3ncccn3)CC2)c2ccccc12)c1cccc(Cl)c1 46.7%, O=C(Nc1ccc(-c2cn3ccsc3n2)cc1)c1ccc(F)c(S(=O)(=O)N2CCOCC2)c1 30.4%, Cc1cccc(-n2ncc3c2CCCC3NC(=O)C2(C(N)=O)CC2)c1C (centres undefined) 29.3%, COc1ccccc1-c1nnc(Nc2nc3c(OC)cccc3s2)o1 27.9%

inhibition, active:
COc1ccc(CC(=O)Nc2cccc(-c3nnc(-c4ccc(C)cc4)o3)c2)cc1OC 77.2%, O=C(COC(=O)c1ccccc1C(=O)c1ccc(Cl)c([N+](=O)[O-])c1)NC1CC1 73.1%, CC(=O)n1cc(N(C(=O)CCl)c2ccccc2)c2ccccc21 95.3%, COc1ccc(Cn2c(O)c(C=Nc3ccccc3C(=O)O)c3ccccc3c2=O)cc1 69.6%, CC(C)CC[n+]1ccccc1/C=C/c1ccc(N(C)C)cc1 74.3%, CCCCCCCCn1ccc(=N)cc1 62.3%, CCc1ccc(C(=O)Nc2nc3ccccc3[nH]2)cc1 103%, O=C(CN1C(=O)c2ccccc2S1(=O)=O)N1CCc2ccccc21 70.7%, Cc1ccc(N(Cc2cc(=O)[nH]c3ccccc23)C(=O)CCl)c(C)c1 100%, O=[N+]([O-])c1ccc2ncnc(N3CCN(Cc4ccc5c(c4)OCO5)CC3)c2c1 97.2%, Cc1c(C(C)NC(=O)c2cc(COc3cccc4cnccc34)on2)cnn1C (centres undefined) 53.8%, COc1ccc(-n2ncc(Cl)c(Cl)c2=O)cc1 78.2%, CCCCN(C)S(=O)(=O)c1ccc(C(=O)Nc2nnc(-c3cccs3)o2)cc1 55.8%, C/C(=N\NC(=O)c1nnn(-c2nonc2N)c1CN1CCCCC1)c1ccccc1O 64.6%, O=C(Nc1cccc(S(=O)(=O)N2CCCCC2)c1)c1ccccc1NS(=O)(=O)c1ccc(F)cc1 87%, Cc1ccc(C(=O)N/N=C/c2ccc([N+](=O)[O-])s2)cc1 66.9%, Cc1ccc(CSC(Nc2ccc(F)cc2)=C(C#N)C#N)cc1 74.6%, O=C(CSc1nc2nc(-c3cccs3)cc(C(F)(F)F)c2c(=O)[nH]1)Nc1ccc(F)c(F)c1 86%, CC[C@H]1CN2CCc3cc(OC)c(OC)cc3[C@@H]2C[C@@H]1C[C@H]1NCCc2cc(OC)c(OC)cc21 102%, COC(=O)c1cccc2c1-c1ccccc1/C2=N/O 67.3%, COc1cc(OC)c(OC)cc1/C=C/C(=O)c1ccc(NS(=O)(=O)c2ccc(C)cc2)cc1 70.3%, COc1ccc(-c2cc3nc(C)n(N)c(=O)c3s2)cc1 78.3%, Cc1ccc2c(C(=O)CCl)c(C)[nH]c2c1 83.2%, COc1ccc(Cc2[nH]n3c(=O)c(Cl)c(C)nc3c2-c2ccccc2)cc1 106%, N#C/C(=C(/O)COc1ccc(Cl)cc1)c1nc2ccccc2s1 73.1%, CCCCCCCCCn1c2c(c(=N)c3c1CCC3)CCC2 74.8%, O=C(NC(NC(=S)Nc1ccc(Cl)cc1Cl)C(Cl)(Cl)Cl)c1cccc([N+](=O)[O-])c1 (centres undefined) 95.7%, O=C(Nc1nnc(-c2ccc3c(c2)CCCC3)o1)c1ccccc1Cl 106%, CN(Cc1ccccc1)S(=O)(=O)c1nnc(NC(=O)c2ccc(F)cc2)s1 74.3%, CC(=O)NC(c1ccc(C)cc1)c1cc(Cl)c2cccnc2c1O (centres undefined) 77.9%, COc1cc(/C=C/c2ccc3cccc(O)c3n2)cc(OC)c1OC 105%, Cc1[nH]c2ccccc2c1C(=O)CCl 95.3%, Oc1c(I)cc(Cl)c2cccnc12 104%, O=C(NCCCSc1ccccc1)c1cc(Br)ccc1O 69.9%, O=C(CSc1n[nH]c(-c2ccccn2)n1)Nc1ccc(Cl)cc1 80.1%, CCN1/C(=C/c2ccc3ccccc3[n+]2CC)C=Cc2ccccc21 67.3%, N#C/C(=C(/O)Cc1cccc2ccccc12)c1nc2ccccc2s1 74.8%, O=S(=O)(Nc1ccc(O)c2ccccc12)c1ccc(Br)cc1 101%, C=CCn1c(Oc2ccccc2F)nc2c1c(=O)n(C)c(=O)n2C 78.4%, O=S(=O)(Nc1nc2ccccc2nc1Nc1ccc(N2CCOCC2)cc1)c1cc(Cl)ccc1Cl 77%, C/C(=N\NC(=O)c1cccc(Br)c1)c1ccccn1 98%, O=C(NC(NNc1ccc([N+](=O)[O-])cc1)(C(F)(F)F)C(F)(F)F)c1ccc(Cl)cc1 50.3%, Cc1ccc(C)c(SCC(=O)OC/C(O)=C(\C#N)c2nc3ccccc3[nH]2)c1 52.5%, Nc1[nH]n2c(=O)cc(-c3ccccc3)nc2c1N=Nc1ccc2c(c1)OCO2 50.6%, CCc1nnc(NC(=O)c2nc(S(=O)(=O)Cc3ccc(C)cc3)ncc2Cl)s1 71.9%
